From PubChem BioAssay (EPA / NIEHS)
Records with an inconclusive call do not appear. Calls of active or inactive are those of the source. Rule for the calls: active = hit-call score of the fitted dose curve at least 0.9, where 1 is the maximum; inconclusive = response in the unintended direction; inactive = score below 0.9.

Legend:
[1] = target: Mitogen-activated protein kinase 3 (Homo sapiens) (UniProt P27361); assay: NVS_ENZ_hMAPK3: NovaScreen (NVS) Enzymatic Assay for human Mitogen-Activated Protein Kinase 3 (MAPK 3) (AID 2283177)
Outline: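 Cell-free enzymatic assay with recombinant protein and specific substrate; fluorescence and electrophoretic mobility shift read-out 1 h after dosing. Primary screen duplicate at 25 uM; actives then run in concentration-response up to 50 uM, loss of signal versus DMSO.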

[2] = target: human MAP Kinase-Activated Protein Kinase 2 (MAPKAPK2), MAPKAPK2 (gene 9261) (UniProt P49137); assay: NVS_ENZ_hMAPKAPK2: NovaScreen (NVS) Enzymatic Assay for human MAP Kinase-Activated Protein Kinase 2 (MAPKAPK2) (AID 2283178)
Outline: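 Cell-free recombinant human MAPKAPK2 activity measured by fluorescence with electrophoretic mobility shift separation of substrate and product, 1 hr after dosing. Loss of signal versus DMSO; primary screen at 25 uM, concentration-response up to 50 uM.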

[3] = target: human MET Proto-Oncogene, Receptor Tyrosine Kinase (MET), MET (gene 4233) (UniProt P08581); assay: NVS_ENZ_hMet: NovaScreen (NVS) Enzymatic Assay for human MET Proto-Oncogene, Receptor Tyrosine Kinase (MET) (AID 2283180)
Outline: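 Cell-free MET kinase assay using recombinant protein and fluorescent substrate, with mobility-shift separation; read 1 h after dosing. Primary duplicate at 25 uM; actives in singleton concentration-response to 50 uM maximum. Signal loss versus DMSO.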

[4] = target: Collagenase 3 (Homo sapiens) (UniProt P45452); assay: NVS_ENZ_hMMP13: NovaScreen (NVS) Enzymatic Assay for human Matrix Metalloproteinase-13 (MMP13) (AID 2283182)
Outline: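 Recombinant MMP13 cleaving fluorescent substrate, cell-free, measured 1 h after dosing. Primary duplicate screen at 25 uM; actives tested in concentration-response up to 50 uM; loss of signal relative to DMSO.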

[5] = target: human Matrix Metalloproteinase-7 (MMP7), MMP7 (gene 4316) (UniProt P09237); assay: NVS_ENZ_hMMP7: NovaScreen (NVS) Enzymatic Assay for human Matrix Metalloproteinase-7 (MMP7) (AID 2283183)
Outline: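 Cell-free fluorescence enzymatic assay read 1 h after compound addition, activity loss analyzed against DMSO. Primary duplicate testing at 25 uM; compounds meeting threshold rerun in singleton concentration-response up to 50 uM.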

[6] = target: human Matrix Metalloproteinase-3 (MMP3), MMP3 (gene 4314) (UniProt P08254); assay: NVS_ENZ_hMMP3: NovaScreen (NVS) Enzymatic Assay for human Matrix Metalloproteinase-3 (MMP3) (AID 2283185)
Outline: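 Cell-free recombinant human MMP3 activity, fluorescence intensity read 1 h after dosing. Primary screen duplicate at 25 uM, actives retested in concentration series; loss of signal vs DMSO baseline.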

[7] = target: human Matrix Metalloproteinase-9 (MMP9), MMP9 (gene 4318) (UniProt P14780); assay: NVS_ENZ_hMMP9: NovaScreen (NVS) Enzymatic Assay for human Matrix Metalloproteinase-9 (MMP9) (AID 2283190);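 note: cell-free recombinant MMP9 protease activity read by fluorescent substrate signal; active means inhibition seen as loss of fluorescence signal versus DMSO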
Outline: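 Cell-free fluorescence-intensity enzyme activity assay using extracted protein, read 1 h after dosing. Loss of signal versus DMSO baseline indicates inhibition; primary screen in duplicate at 25 uM, actives followed up in concentration series.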

[8] = target: cAMP-dependent protein kinase catalytic subunit alpha (Homo sapiens) (UniProt P17612); assay: NVS_ENZ_hPKA: NovaScreen (NVS) Enzymatic Assay for human Protein Kinase A (PKA) (AID 2283192)
Outline: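 Recombinant human PKA with specific fluorescent substrate, product separated by electrophoretic mobility shift, read 1 h after dosing. Primary screen at 25 uM in duplicate; actives then run in concentration-response up to 50 uM, activity relative to DMSO.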

[9] = target: human Protein Tyrosine Phosphatase Non-receptor Type 1 (PTPN1), PTPN1 (gene 5770) (UniProt P18031); assay: NVS_ENZ_hPTPN1: NovaScreen (NVS) Enzymatic Assay for human Protein Tyrosine Phosphatase Non-receptor Type 1 (PTPN1) (AID 2283201)
Outline: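 Cell-free fluorogenic-substrate activity assay on recombinant enzyme, read 1.33 h after dosing by fluorescence and electrophoretic mobility shift; loss of signal vs DMSO baseline. Primary screen in duplicate at 25 uM, hits then run in concentration-response up to 50 uM.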

[10] = target: Tyrosine-protein phosphatase non-receptor type 11 (Homo sapiens) (UniProt Q06124); assay: NVS_ENZ_hPTPN11: NovaScreen (NVS) Enzymatic Assay for human Protein Tyrosine Phosphatase Non-receptor Type 11 (PTPN11) (AID 2283202)
Outline: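 Recombinant human PTPN11 activity on a fluorescent substrate, with substrate/product separated by electrophoretic mobility shift; read 0.5 h after dosing, loss of signal vs DMSO. Duplicate 25 uM screen, then concentration-response up to 50 uM.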

[11] = target: Serine/threonine-protein phosphatase PP1-alpha catalytic subunit (Homo sapiens) (UniProt P62136); assay: NVS_ENZ_hPPP1CA: NovaScreen (NVS) Enzymatic Assay for human Protein Phosphatase 1 Aatalytic subunit Alpha (PPP1CA) (AID 2283200)
Outline: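 Recombinant enzyme activity read by fluorescence with electrophoretic mobility shift separating substrate from product, 1.33 h after dosing; loss of signal vs DMSO baseline. Primary screen in duplicate at 25 uM; actives retested in concentration-response up to 50 uM.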

[12] = target: human Phosphodiesterase 4A1 (PDE4A1), PDE4A (gene 5141) (UniProt P27815); assay: NVS_ENZ_hPDE4A1: NovaScreen (NVS) Enzymatic Assay for human Phosphodiesterase 4A1 (PDE4A1) (AID 2283191)
Outline: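 Cell-free recombinant human PDE4A1 with fluorescent substrate; product separated by electrophoretic mobility shift, 1 h. Screened at 25 uM, then up to 50 uM in concentration-response; loss of signal fitted against DMSO.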

[13] = target: human Matrix Metalloproteinase-2 (MMP2), MMP2 (gene 4313) (UniProt P08253); assay: NVS_ENZ_hMMP2: NovaScreen (NVS) Enzymatic Assay for human Matrix Metalloproteinase-2 (MMP2) (AID 2283184)
Outline: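 Cell-free recombinant MMP2 activity with a fluorescent substrate, read 1 h after dosing. Primary screen in duplicate at 25 uM; actives then run in concentration series; loss of signal fitted versus DMSO.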

[14] = target: human Phosphoinositide 3-kinase alpha (PI3Ka), PIK3CA (gene 5290) (UniProt P42336); assay: NVS_ENZ_hPI3Ka: NovaScreen (NVS) Enzymatic Assay for human Phosphoinositide 3-kinase alpha (PI3Ka) (AID 2283196)
Outline: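 Enzyme activity as fluorescence after mobility-shift separation of substrate and product, 1 h reaction, recombinant human PI3Kα; concentration-response to 50 uM max for chemicals passing a 25 uM duplicate screen.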

[15] = target: human Phosphodiesterase 5 (PDE5), PDE5A (gene 8654) (UniProt O76074); assay: NVS_ENZ_hPDE5: NovaScreen (NVS) Enzymatic Assay for human Phosphodiesterase 5 (PDE5) (AID 2283194)
Outline: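 Recombinant human PDE5 with specific substrate, read 1 h after dosing by fluorescence with electrophoretic mobility-shift separation of substrate and product. Initial single-concentration duplicate screen at 25 uM, actives followed in concentration series; loss of activity versus DMSO.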

[16] = target: human p21 Activated Kinase 4 (PAK4), PAK4 (gene 10298) (UniProt O96013); assay: NVS_ENZ_hPAK4: NovaScreen (NVS) Enzymatic Assay for human p21 Activated Kinase 4 (PAK4) (AID 2283189)
Outline: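 Cell-free recombinant human PAK4 activity assay; fluorescent substrate and product separated by electrophoretic mobility shift, read 1 h after dosing. Initially tested in duplicate at 25 uM, relative to DMSO baseline.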

[17] = target: PPP2CA (gene 5515) (UniProt P67775); assay: NVS_ENZ_hPPP2CA: NovaScreen (NVS) Enzymatic Assay for human Protein Phosphatase 2 Aatalytic subunit Alpha (PPP2CA) (AID 2283199)
Outline: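 Recombinant human PPP2CA with fluorescent substrate; product separated from substrate by electrophoretic mobility shift, read 1.33 h after dosing. Duplicate single-point at 25 uM, then singleton concentration-response up to 50 uM; loss of signal versus DMSO.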

[18] = target: human NIMA (Never In Mitosis Gene A)-Related Kinase 2 (NEK2), NEK2 (gene 4751) (UniProt P51955); assay: NVS_ENZ_hNEK2: NovaScreen (NVS) Enzymatic Assay for human NIMA (Never In Mitosis Gene A)-Related Kinase 2 (NEK2) (AID 2283188)
Outline: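 Cell-free NEK2 enzyme activity after 1 h exposure, read by fluorescence with electrophoretic mobility shift separating substrate and product. Primary screen in duplicate at 25 uM; actives then run as concentration series. Loss of signal versus DMSO scored.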

Chain of human Phosphoinositide 3-kinase alpha (PI3Ka), PIK3CA (gene 5290) (P42336 whole entry, looked up): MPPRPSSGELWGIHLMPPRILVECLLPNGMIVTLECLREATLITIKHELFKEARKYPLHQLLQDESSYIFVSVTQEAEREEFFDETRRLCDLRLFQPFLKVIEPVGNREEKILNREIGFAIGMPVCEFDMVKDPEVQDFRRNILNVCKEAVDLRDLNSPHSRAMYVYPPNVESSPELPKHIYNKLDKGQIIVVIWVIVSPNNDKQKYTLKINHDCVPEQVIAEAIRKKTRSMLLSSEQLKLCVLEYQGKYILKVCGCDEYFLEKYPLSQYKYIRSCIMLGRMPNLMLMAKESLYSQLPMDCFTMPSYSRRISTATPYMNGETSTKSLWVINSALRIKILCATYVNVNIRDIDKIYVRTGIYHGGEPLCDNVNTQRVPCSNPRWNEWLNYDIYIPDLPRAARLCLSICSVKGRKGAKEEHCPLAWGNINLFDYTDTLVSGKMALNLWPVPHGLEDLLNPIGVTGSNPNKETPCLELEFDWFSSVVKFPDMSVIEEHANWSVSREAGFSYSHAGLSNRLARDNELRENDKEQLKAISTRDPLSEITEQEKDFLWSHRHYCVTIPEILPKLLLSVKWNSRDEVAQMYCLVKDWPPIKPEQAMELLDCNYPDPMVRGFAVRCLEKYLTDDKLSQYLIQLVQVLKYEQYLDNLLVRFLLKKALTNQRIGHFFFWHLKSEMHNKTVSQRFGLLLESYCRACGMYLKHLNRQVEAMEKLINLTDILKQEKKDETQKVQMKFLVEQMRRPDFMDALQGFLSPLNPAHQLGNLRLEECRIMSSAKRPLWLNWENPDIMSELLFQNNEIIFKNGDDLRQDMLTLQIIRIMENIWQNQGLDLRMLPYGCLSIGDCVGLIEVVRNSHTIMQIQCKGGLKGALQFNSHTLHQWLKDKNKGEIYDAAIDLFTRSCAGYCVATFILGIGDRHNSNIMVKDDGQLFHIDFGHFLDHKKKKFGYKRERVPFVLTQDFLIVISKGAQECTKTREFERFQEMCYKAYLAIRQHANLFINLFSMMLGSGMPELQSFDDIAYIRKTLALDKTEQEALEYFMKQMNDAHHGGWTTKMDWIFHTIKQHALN
Chain of human Matrix Metalloproteinase-7 (MMP7), MMP7 (gene 4316) (P09237 whole entry, looked up): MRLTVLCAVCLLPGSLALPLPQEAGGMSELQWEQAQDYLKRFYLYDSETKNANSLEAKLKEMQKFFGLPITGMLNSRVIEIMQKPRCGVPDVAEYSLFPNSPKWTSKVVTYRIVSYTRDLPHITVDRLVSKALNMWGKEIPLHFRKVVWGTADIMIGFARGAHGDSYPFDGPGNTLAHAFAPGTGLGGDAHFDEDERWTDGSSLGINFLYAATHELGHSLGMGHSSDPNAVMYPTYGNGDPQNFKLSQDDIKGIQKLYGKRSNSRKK
Chain of Serine/threonine-protein phosphatase PP1-alpha catalytic subunit (Homo sapiens) (P62136 whole entry, looked up): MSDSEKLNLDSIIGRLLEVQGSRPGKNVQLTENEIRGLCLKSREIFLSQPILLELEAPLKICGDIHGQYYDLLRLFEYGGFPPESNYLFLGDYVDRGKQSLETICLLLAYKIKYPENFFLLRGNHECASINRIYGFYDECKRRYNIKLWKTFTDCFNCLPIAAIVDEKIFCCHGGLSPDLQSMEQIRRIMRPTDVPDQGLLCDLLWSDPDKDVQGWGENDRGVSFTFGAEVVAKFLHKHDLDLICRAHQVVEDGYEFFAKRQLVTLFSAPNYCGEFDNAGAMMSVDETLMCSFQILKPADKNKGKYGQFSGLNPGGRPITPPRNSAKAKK
Chain of human Matrix Metalloproteinase-9 (MMP9), MMP9 (gene 4318) (P14780 whole entry, looked up): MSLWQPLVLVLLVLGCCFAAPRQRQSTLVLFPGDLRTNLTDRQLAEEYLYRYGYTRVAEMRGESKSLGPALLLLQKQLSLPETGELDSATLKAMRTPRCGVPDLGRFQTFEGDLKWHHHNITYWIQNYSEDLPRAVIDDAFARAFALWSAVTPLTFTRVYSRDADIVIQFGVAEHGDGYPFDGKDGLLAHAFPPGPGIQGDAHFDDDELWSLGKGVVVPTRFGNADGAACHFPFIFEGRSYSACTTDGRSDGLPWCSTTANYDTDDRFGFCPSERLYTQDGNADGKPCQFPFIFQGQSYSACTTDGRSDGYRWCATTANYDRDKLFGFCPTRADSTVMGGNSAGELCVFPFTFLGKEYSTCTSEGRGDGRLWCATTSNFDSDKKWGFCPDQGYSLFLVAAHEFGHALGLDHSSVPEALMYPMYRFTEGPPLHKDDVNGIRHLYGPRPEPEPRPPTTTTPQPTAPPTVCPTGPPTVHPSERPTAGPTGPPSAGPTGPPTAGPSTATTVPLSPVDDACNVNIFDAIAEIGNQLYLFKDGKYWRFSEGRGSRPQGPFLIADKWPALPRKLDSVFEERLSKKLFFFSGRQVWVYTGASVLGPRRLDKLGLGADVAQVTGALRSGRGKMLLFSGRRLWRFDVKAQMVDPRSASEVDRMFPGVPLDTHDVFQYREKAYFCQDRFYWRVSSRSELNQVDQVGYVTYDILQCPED
Chain of human Phosphodiesterase 4A1 (PDE4A1), PDE4A (gene 5141) (P27815 whole entry, looked up): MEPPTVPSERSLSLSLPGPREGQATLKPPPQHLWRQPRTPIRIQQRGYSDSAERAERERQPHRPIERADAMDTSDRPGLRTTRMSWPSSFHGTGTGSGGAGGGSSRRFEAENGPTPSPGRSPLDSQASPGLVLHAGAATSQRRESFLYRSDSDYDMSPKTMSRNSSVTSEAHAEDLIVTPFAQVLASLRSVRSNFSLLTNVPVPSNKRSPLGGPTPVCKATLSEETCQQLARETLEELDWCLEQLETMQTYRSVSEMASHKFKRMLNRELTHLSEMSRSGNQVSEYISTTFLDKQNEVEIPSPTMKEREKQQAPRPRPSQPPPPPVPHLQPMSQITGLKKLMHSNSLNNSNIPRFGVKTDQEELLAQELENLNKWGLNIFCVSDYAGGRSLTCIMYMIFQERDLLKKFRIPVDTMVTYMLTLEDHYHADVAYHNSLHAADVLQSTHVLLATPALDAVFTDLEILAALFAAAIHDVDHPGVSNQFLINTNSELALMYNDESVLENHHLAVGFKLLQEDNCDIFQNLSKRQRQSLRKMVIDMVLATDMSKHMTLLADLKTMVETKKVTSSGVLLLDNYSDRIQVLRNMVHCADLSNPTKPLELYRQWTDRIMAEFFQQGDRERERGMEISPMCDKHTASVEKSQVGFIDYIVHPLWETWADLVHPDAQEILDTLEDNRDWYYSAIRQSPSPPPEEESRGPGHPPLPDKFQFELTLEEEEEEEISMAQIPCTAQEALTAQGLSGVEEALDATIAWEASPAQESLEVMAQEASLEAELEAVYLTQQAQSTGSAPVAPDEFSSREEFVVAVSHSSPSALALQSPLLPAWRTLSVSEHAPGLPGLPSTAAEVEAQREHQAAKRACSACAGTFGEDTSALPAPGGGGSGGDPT
Chain of human Matrix Metalloproteinase-3 (MMP3), MMP3 (gene 4314) (P08254 whole entry, looked up): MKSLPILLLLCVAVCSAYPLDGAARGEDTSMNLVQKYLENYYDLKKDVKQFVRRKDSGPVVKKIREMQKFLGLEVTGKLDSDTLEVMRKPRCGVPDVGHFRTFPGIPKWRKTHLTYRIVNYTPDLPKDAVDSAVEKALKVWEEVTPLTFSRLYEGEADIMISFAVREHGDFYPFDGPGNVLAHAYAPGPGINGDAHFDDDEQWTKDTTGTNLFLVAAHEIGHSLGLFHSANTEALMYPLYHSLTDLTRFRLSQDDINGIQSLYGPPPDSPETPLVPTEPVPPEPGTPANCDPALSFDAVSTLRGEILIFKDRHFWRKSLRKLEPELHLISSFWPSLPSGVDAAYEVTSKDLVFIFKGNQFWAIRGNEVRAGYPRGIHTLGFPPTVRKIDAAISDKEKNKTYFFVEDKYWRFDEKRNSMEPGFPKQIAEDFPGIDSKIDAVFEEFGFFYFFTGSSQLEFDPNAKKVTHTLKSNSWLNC
Chain of Mitogen-activated protein kinase 3 (Homo sapiens) (P27361 whole entry, looked up): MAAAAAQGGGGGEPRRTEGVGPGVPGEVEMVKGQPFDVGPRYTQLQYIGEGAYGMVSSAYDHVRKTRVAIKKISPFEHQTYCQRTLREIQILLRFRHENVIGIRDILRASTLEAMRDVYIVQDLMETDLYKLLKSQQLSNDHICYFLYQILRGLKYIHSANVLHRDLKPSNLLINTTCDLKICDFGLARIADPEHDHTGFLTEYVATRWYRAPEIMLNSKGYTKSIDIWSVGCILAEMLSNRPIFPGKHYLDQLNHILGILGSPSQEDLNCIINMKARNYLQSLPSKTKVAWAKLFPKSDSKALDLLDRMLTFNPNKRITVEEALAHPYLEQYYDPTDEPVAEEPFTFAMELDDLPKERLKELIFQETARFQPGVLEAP
Chain of human Protein Tyrosine Phosphatase Non-receptor Type 1 (PTPN1), PTPN1 (gene 5770) (P18031 whole entry, looked up): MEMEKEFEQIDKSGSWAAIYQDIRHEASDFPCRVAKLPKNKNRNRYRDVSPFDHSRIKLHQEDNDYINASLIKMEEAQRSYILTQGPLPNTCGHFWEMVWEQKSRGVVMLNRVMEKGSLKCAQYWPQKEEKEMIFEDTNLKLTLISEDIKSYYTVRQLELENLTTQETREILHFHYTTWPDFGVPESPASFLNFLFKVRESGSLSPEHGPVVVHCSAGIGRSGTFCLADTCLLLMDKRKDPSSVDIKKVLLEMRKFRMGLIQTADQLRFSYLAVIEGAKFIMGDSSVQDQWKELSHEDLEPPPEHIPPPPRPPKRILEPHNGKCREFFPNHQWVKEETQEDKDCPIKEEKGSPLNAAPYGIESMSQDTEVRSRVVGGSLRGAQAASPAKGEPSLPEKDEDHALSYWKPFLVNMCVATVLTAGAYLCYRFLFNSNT
Chain of PPP2CA (gene 5515) (P67775 whole entry, looked up): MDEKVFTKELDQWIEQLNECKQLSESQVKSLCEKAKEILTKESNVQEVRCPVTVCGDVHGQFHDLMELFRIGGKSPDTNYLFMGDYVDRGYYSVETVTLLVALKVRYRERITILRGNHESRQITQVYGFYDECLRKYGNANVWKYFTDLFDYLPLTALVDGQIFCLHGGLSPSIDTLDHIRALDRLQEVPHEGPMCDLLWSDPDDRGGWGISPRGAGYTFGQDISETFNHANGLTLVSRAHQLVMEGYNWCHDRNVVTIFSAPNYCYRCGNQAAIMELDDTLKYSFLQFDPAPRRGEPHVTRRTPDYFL

Q: Which outcome [1] does the source give for `S=C1NCCN1` here?
A: Its outcome is “inactive”.

Q: And the outcome [2]?
A: Its outcome is “inactive”.

Q: And the outcome [3]?
A: The outcome was “inactive”.

Q: What about the outcome [4] of the same compound?
A: The outcome was “inactive”.

Q: And the outcome [5]?
A: The outcome was “inactive”.

Q: What about the outcome [6] of the same compound?
A: The outcome was “inactive”.

Q: What about the outcome [7] of the same compound?
A: Its outcome is “inactive”.

Q: And the outcome [8]?
A: The outcome was “inactive”.

Q: And the outcome [9]?
A: The outcome was “inactive”.

Q: And the outcome [10]?
A: Its outcome is “inactive”.

Q: Which outcome [11] does the source give for `CCOP(=S)(OCC)SCCSCC` here?
A: The outcome was “inactive”.

Q: How did the outcome [6] turn out when `CC1=NNC(=O)N(/N=C/c2cccnc2)C1` was run?
A: The outcome was “inactive”.

Q: Which outcome [7] does the source give for `O=C(O)c1cc(Oc2ccc(C(F)(F)F)cc2Cl)ccc1[N+](=O)[O-]` here?
A: The outcome was “inactive”.

Q: And the outcome [12]?
A: Its outcome is “inactive”.

Q: Which AC50 [4] does the source give for `CC(C)[C@H](C(=O)O[C@H](C#N)c1cccc(Oc2ccccc2)c1)c1ccc(Cl)cc1` here?
A: The AC50 was 13 µM (active).

Q: For `CCOC(=O)CC(SP(=O)(OC)OC)C(=O)OCC` (stereo not given), which outcome [13] is on record?
A: The outcome was “inactive”.

Q: And the outcome [7]?
A: The outcome was “inactive”.

Q: What about the outcome [11] of the same compound?
A: Its outcome is “inactive”.

Q: `CC(C1CC1)C(O)(Cn1cncn1)c1ccc(Cl)cc1` (stereo not given) was tested. Which outcome [1] did it give?
A: The outcome was “inactive”.

Q: With `CC(C)=CC1C(C(=O)OCN2C(=O)C3=C(CCCC3)C2=O)C1(C)C` (stereo not given) as the compound, how does the outcome [14] read?
A: The outcome was “inactive”.

Q: How did the AC50 [12] turn out when `C[Si](Cn1cncn1)(c1ccc(F)cc1)c1ccc(F)cc1` was run?
A: The AC50 was 7.33 µM (active).

Q: And the outcome [15]?
A: Its outcome is “inactive”.

Q: `CCOP(=S)(OCC)Oc1ccc([N+](=O)[O-])cc1` was tested. Which outcome [12] did it give?
A: The outcome was “inactive”.

Q: Which AC50 [5] does the source give for `CNC(=O)Oc1cccc2c1OC(C)(C)O2` here?
A: The AC50 was 6.07 µM (active).

Q: And the outcome [10]?
A: Its outcome is “inactive”.

Q: With `CCOP(=S)(OCC)OC(Cl)C(Cl)(Cl)Cl` (stereo not given) as the compound, how does the outcome [6] read?
A: Its outcome is “inactive”.

Q: And the outcome [9]?
A: The outcome was “inactive”.

Q: How did the AC50 [11] turn out when `CCCCSP(=O)(SCCCC)SCCCC` was run?
A: Its AC50 is 10.4 µM (active).

Q: Which outcome [3] does the source give for `CC[C@H](C)[C@H]1O[C@]2(C=C[C@@H]1C)C[C@@H]1C[C@@H](C/C=C(\C)[C@@H](O[C@H]3C[C@H](OC)[C@@H](O[C@H]4C[C@H](OC)[C@@H](NC)[C@H](C)O4)[C@H](C)O3)[C@@H](C)/C=C/C=C3\CO[C@@H]4[C@H](O)C(C)=C[C@@H](C(=O)O1)[C@]34O)O2` here?
A: Its outcome is “inactive”.

Q: What about the outcome [16] of the same compound?
A: The outcome was “inactive”.

Q: What about the outcome [7] of the same compound?
A: Its outcome is “inactive”.

Q: And the AC50 [12]?
A: Its AC50 is 25 µM (active).

Q: What about the AC50 [15] of the same compound?
A: The AC50 was 39.3 µM (active).

Q: What about the AC50 [14] of the same compound?
A: The AC50 was 7.94 µM (active).

Q: What about the AC50 [17] of the same compound?
A: The AC50 was 16.8 µM (active).

Q: Which outcome [6] does the source give for `Cc1cc(C2CC2)nc(Nc2ccccc2)n1` here?
A: The outcome was “inactive”.

Q: And the outcome [12]?
A: The outcome was “inactive”.

Q: With `CCOP(=O)(OCC)Oc1cc(C)nc(C(C)C)n1` as the compound, how does the AC50 [5] read?
A: The AC50 was 11.8 µM (active).

Q: And the outcome [6]?
A: The outcome was “inactive”.

Q: What about the outcome [11] of the same compound?
A: The outcome was “inactive”.

Q: With `CCOP(=S)(Oc1cnc(C(C)(C)C)nc1)OC(C)C` (stereo not given) as the compound, how does the outcome [17] read?
A: The outcome was “inactive”.

Q: Which outcome [18] does the source give for `CNC(=O)ON=C(C)SC` here?
A: Its outcome is “inactive”.

Q: And the outcome [14]?
A: Its outcome is “inactive”.

Q: `CC1(C(=O)Nc2ccc(O)c(Cl)c2Cl)CCCCC1` was tested. Which outcome [14] did it give?
A: Its outcome is “inactive”.

Q: Which outcome [6] does the source give for `C#CC(C)(C)NC(=O)c1cc(Cl)cc(Cl)c1` here?
A: The outcome was “inactive”.
